High-throughput results from PubChem BioAssay.
Hits are enriched below; roughly 2.7% of the tested compounds scored in any of these assays.
GSIS activator: primary screen for activators of insulin secretion dependent on glucose, INS-1E cells, GLuc reporter luminescence | INS-1E GLuc reporter insulin secretion, 2-3 h | hit rate 0.61% among 370,000 | activation, % at 16.6 µM;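 active = lowest replicate activation of at least 40%, so every replicate reaches that level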
EWS-Fli block: inhibitors of EWS/Fli oncoprotein transcriptional activity; inhibition, % at 12.6 µM; A673 NR0B1-luciferase reporter, viability-normalised; AID 651661; hit rate 0.67% among 350,000;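 active = mean inhibition of at least 50% after viability correction, with every replicate also passing that limit; inconclusive = mean reaches 50% but only one of two replicates passes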;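 note: firefly luciferase signal divided by Alamar Blue viability fluorescence both relative to DMSO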
CFTR F508del cor: CFTR F508del correction in bronchial cells; CFBE cells, YFP halide quenching; stimulated with forskolin plus potentiator P3; % fluorescence drop versus neutral controls; activity (quench increase), % at 7.58 µM; hit rate 0.36% among 350,000; AID 720511;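 active = mean added fluorescence quench of at least 8% versus neutral control, with both replicates also reaching 8%; inconclusive = only one of the mean or replicate conditions met; inactive = mean below 8% and not both replicates reaching 8%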;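 note: cells transiently co-express mutant CFTR-F508del with the halide-sensitive YFP; corrector assay measuring rescue of mutant channel to the surface after 24 h compound exposure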
Env fusion inh: HIV envelope-mediated fusion inhibition. inhibition, % at 12.3 µM. HeLa-JRFL Env/CEM21 cell fusion, luciferase. hit rate 1.1% among 360,000;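 active = mean replicate inhibition score of at least 50 and every replicate individually at or above 50; inconclusive = only one of the two criteria met; inactive = mean below 50 and not all replicates reaching 50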
PGC1a acetyl inh: modulators of PGC1a acetylation. U2OS PGC1a acetylation, AlphaScreen anti-acetyl-lysine; with virally co-expressed GCN5 acetyltransferase. inhibition, % at 15.6 µM. hit rate 0.17% among 350,000. AID 651687;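 active = every replicate shows inhibition of at least 40%; inconclusive = mean inhibition at least 40% but some replicate below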
PAX8 inh HTS: inhibitors of PAX8 transcriptional activity in RMG-I cells; RMG-I TPO-luciferase reporter, SteadyGlo, 24 h; inhibition, % at 12.6 µM; hit rate 1.2% among 360,000; AID 652154;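 active = mean replicate inhibition at least 60% with every replicate also reaching 60%; inconclusive = only one of the two criteria is met; inactive = mean below 60% and not all replicates reaching 60%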;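 note: luciferase light reporting Pax8 driven TPO promoter activity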
Hits are given with their value; – = inactive; ? = inconclusive; · = not tested or not shown; ! = not active in a repeat; [ ] = dose if it differs, or a comment.

SMILES	GSIS activator	EWS-Fli block	CFTR F508del cor	Env fusion inh	PGC1a acetyl inh	PAX8 inh HTS
CCc1cc[n+](C2=C([O-])c3ccccc3C(=O)/C2=N\S(=O)(=O)c2cccs2)cc1	–	–	·	?	·	86.7
COC(=O)C(CC#Cc1ccc2c(c1)[C@]1(C(=O)N2)[C@H](c2ccc(OCCO)cc2)N2[C@H](c3ccccc3)[C@H](c3ccccc3)OC(=O)[C@H]2[C@@H]1C(=O)NC[C@H](O)c1ccccc1)C(=O)OC	·	–	–	–	–	–
COc1ccc(CCC(C)NC2CCCCCCC2)cc1 (configuration not stated)	–	–	–	–	–	–
CC(=O)c1cccc(-c2ccnc3c2CC(C(=O)NCc2cccs2)O3)c1 (configuration not stated)	–	73	–	–	·	?
O=C(CCCn1c(=S)[nH]c2cc3c(cc2c1=O)OCO3)N1CCN(c2ccccc2)CC1	·	·	·	–	·	·
O=C(NCCN1CCCC1)[C@H]1[C@H](CO)[C@H]2Cn3c(cccc3=O)[C@@H]1N2C(=O)NC1CCCC1	–	–	–	·	·	–
C[C@@H]1CN([C@H](C)CO)C(=O)c2cc(NC(=O)NC3CCCCC3)ccc2O[C@H]1CN(C)Cc1ccc2c(c1)OCO2	–	–	–	–	–	–
c1ccc(CSc2nnc(-c3ccco3)o2)cc1	–	–	–	–	–	–
C[C@H]1CN([C@@H](C)CO)C(=O)Cc2cc(NC(=O)NC3CCCCC3)ccc2O[C@@H]1CN(C)Cc1ccc2c(c1)OCO2	–	·	–	·	–	–
Cc1ccc(NC(=O)c2ccc(Cl)c(S(=O)(=O)N3CCCCCC3)c2)nc1	–	–	–	61.1	–	–
C[C@@H]1CN([C@@H](C)CO)C(=O)Cc2cc(NC(=O)CCC(F)(F)F)ccc2O[C@H]1CN(C)Cc1ccc(C(F)(F)F)cc1	–	–	–	·	–	?
CCOc1ccc(NCc2nnc(SCc3ccccc3Cl)n2-c2ccccc2)cc1	·	·	·	82	·	·
Cc1cnc(NC(=O)CSc2nnc(C)n2N)s1	·	–	–	·	·	130
C[C@@H]1CCCCO[C@@H](CN(C)Cc2ccc(Cl)c(Cl)c2)[C@@H](C)CN([C@H](C)CO)C(=O)c2cc(NC(=O)Nc3ccccc3)ccc2O1	–	–	–	–	–	–
CCN1/C(=C/c2ccc3cc(C)cc(C)c3[n+]2CC)Sc2cc(C)ccc21	–	76	65	–	·	101
Cc1ccc2nc(NC(=O)CSc3nc(=O)n(CCN(C)C)c4c3CCCC4)sc2c1	375.8	–	–	–	–	–
C[C@@H]1CN([C@@H](C)CO)S(=O)(=O)c2ccc(/C=C/c3ccccc3)cc2O[C@H]1CN(C)C(=O)CN1CCOCC1	–	–	–	·	–	–
Cc1ccc(S(=O)(=O)N(C)C[C@@H]2Oc3ncc(/C=C/c4ccccc4)cc3C(=O)N([C@H](C)CO)C[C@@H]2C)cc1	–	–	–	75[16.7 µM]	–	·
COC(=O)[C@H](CC(C)C)NS(=O)(=O)N[C@@H](CC(C)C)C(=O)OC	–	–	–	–	–	–
O=C(NCc1cccnc1)Nc1ccc(Br)cc1Cl	–	–	–	56	·	–
O=C(C[C@@H]1C[C@@H]2c3cc(NS(=O)(=O)c4ccc(F)cc4)ccc3O[C@@H]2[C@@H](CO)O1)NCc1ccccc1	–	–	–	–	–	–
CCOC(=O)C1=C(C)N(C[C@@H]2CC[C@@H](Cc3ccc(-c4ccccc4)cc3)O2)C(=O)NC1c1ccc(C(F)(F)F)cc1 (some centres not stated)	–	–	–	67.1	·	–
CCOC(=O)c1oc2ccccc2c1COC(=O)CNC(=O)c1ccco1	–	–	–	–	·	–
CC=Cc1ccc2n(c1=O)C[C@H]1[C@H](CO)[C@@H](C(=O)NCCC)[C@@H]2N1Cc1nccs1 (mixture of isomers)	–	–	–	·	·	·
CCOc1ccccc1OCC(=O)Nc1ccc(N2CCOCC2)cc1N1CCOCC1	–	–	–	–	–	–
SMILES	GSIS activator	EWS-Fli block	CFTR F508del cor	Env fusion inh	PGC1a acetyl inh	PAX8 inh HTS
O=C(C[C@H]1C=C[C@@H](NC(=O)c2cccc(F)c2)[C@@H](CO)O1)NCc1ccc(Oc2ccccc2)cc1	–	–	–	80[16.7 µM]	–	–
CNC(=O)CSc1nc2cccnc2n1-c1ccc(F)cc1	78.4	–	–	–	–	–
COc1ccc(C2NC(=S)NC3=C2CCCC3=C2SCCS2)cc1 (configuration not stated)	–	63	11	–	45	102
COc1ccccc1-c1cnc2c(Nc3cccc(OC(F)(F)C(F)F)c3)nccn12	79	–	–	–	·	–
Cc1ccc(-c2nn3c(C)nnc3s2)cc1NC(=O)c1ccc(-c2ccc(Cl)cc2Cl)o1	–	·	·	115	–	·
C[C@@H]1CN([C@@H](C)CO)C(=O)Cc2cc(NC(=O)c3ccncc3)ccc2O[C@H]1CN(C)CC1CCCCC1	·	–	–	·	–	·
C[C@@H]1CN([C@H](C)CO)C(=O)c2cc(NC(=O)Nc3ccc(C(F)(F)F)cc3)ccc2O[C@@H](C)CCCCO[C@@H]1CN(C)C(=O)CCCN(C)C	–	–	–	–	–	–
COc1ccc(S(=O)(=O)N2CCCCN3[C@@H](CO)[C@H](c4ccc(C#CCC(C)C)cc4)[C@@H]3C2)cc1	–	–	–	·	–	–
Cc1cccc[n+]1CCCCCCCCCC[n+]1ccccc1C	–	–	–	–	·	–
O=C(C[C@H]1CC[C@H]2[C@@H](COC[C@H](O)CN2CC2CCOCC2)O1)NCC1CC1	–	–	–	–	–	–
CCCCCC[n+]1ccccc1/C=C/c1ccc(N(C)C)cc1	–	–	–	–	·	98
Nc1nc(F)nc2c1ncn2[C@@H]1O[C@H](CO)[C@@H](O)[C@H]1O	·	–	·	73.4	82.6	107.6
O=C(Nc1ccc(NC(=O)c2cccs2)cc1)c1ccc2c(c1)OCO2	47	–	–	–	–	–
CC(NNC(=S)N1CCN(c2ccccn2)CC1)c1nccc2ccccc12 (configuration not stated)	–	–	–	–	–	71.8
C[C@@H](O)C#Cc1ccc2c(c1)O[C@@H](CN(C)C(=O)c1ccccc1)[C@@H](C)CN([C@@H](C)CO)S2(=O)=O	–	–	–	–	–	·
C[C@H]1CCCCO[C@@H](CN(C)S(=O)(=O)c2cccs2)[C@@H](C)CN([C@@H](C)CO)C(=O)c2cc(NS(=O)(=O)c3ccccc3)ccc2O1	–	–	–	62.5[16.7 µM]	–	–
CCOC(=O)C1=C(C)N=C2c3ccccc3C(=O)C2C1c1ccc(Cl)cc1 (configuration not stated)	·	·	·	84	·	·
CCc1nc2c(OCc3ccc(C(F)(F)F)cc3)cccn2c1N(C)C(=O)c1ccc(C)cc1	·	–	–	57	–	–
C[C@H](CO)N1C[C@H](C)[C@@H](CN(C)Cc2ccc(Cl)c(Cl)c2)OCCCC[C@H](C)Oc2ccc(NS(=O)(=O)c3ccccc3)cc2C1=O	–	–	–	–	–	84
O=C(C[C@H]1CC[C@@H](NS(=O)(=O)c2ccccc2)[C@H](CO)O1)N1CCN(c2ccccc2)CC1	–	–	–	·	·	–
COC(=O)c1cc(C(=O)N2CCN(c3ccccc3OC)CC2)cc([N+](=O)[O-])c1	–	55	–	–	·	–
C[C@@H]1CN([C@@H](C)CO)C(=O)c2cc(C#CC3CCCC3)cnc2O[C@@H]1CN(C)S(=O)(=O)c1cccc(F)c1	–	–	–	–	–	–
